Laboratory results published in PubChem BioAssay AID1745850 (National Center for Advancing Translational Sciences (NCATS), 2022).
The whole screen tested about 2,100 compounds, of which about 260 (12%) were called active. About 58% were inconclusive and are not listed. The call rests on the fitted dose curve; in most records, active means well fitted cell-killing curve with a large enough effect; inconclusive means small, poorly fitted or top-dose-only effect, or effect the other way; inactive means flat fitted curve, though single readings scatter. This is one part of the list. Entries that show only a call come without a potency.

experiment: Viability Counterscreen for Confirmatory qHTS for Inhibitors of ATXN expression; conditions: HEK-293 ATXN2-luc cells viability, CellTiter-Fluor, 24 h; further: nearly all actives have a fitted effect of over 50% in size
Outline: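 Cells with an ATXN2-luciferase reporter were dosed in a dilution series for 24 h at 37 degrees C. Viability was read first with Gly-Phe-AFC at 25 uM final (fluorescence, ex 405/em 540), then SteadyGlo luminescence. Medium-only wells defined 100% inhibition.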
Potency means the concentration at half of the fitted maximal effect.

SMILES	Potency
CCOc1ccc(C(=O)Nc2ccc(Cc3ccncc3)cc2)cc1Br	inactive
CC(C)=CCc1ccc(O)c(=O)cc1C(C)C	inactive
CC(=O)NC(c1cccs1)c1cc([N+](=O)[O-])c2cccnc2c1O (stereo unspecified)	12.6 µM (active)
CC1(C)CC(N2CCN(Cc3ccccc3)CC2)=CC(=[N+]2CCCCC2)C1	inactive
COc1cccc(/C=N/Nc2ncnc3c2ncn3Cc2ccccc2)c1O	inactive
COc1cc(NC(=O)c2cccc3c(-c4cnn(C)c4)coc23)cc(OC)c1OC	31.6 µM (active)
CCOC(=O)C(NS(=O)(=O)c1ccc(C)cc1)(C(F)(F)F)P(=O)(OCC(C)C)OCC(C)C (stereo unspecified)	inactive
Cc1cccn2c(=O)c3cc(C(=O)NCCc4ccccc4)c(=N)n(CCCn4ccnc4)c3nc12	inactive
COc1ccc(/C=C2/CSC/C(=C/c3ccc(OC)c(OC)c3)C2=O)cc1OC	11.2 µM (active)
CC(C)C(=O)NC(c1ccccc1)c1cc([N+](=O)[O-])c2cccnc2c1O (stereo unspecified)	22.4 µM (active)
O=C(CSc1nc2ncc(Cl)cc2[nH]1)Nc1cccc(F)c1	inactive
COc1nn(-c2ccccc2)c(=O)c(Cl)c1Cl	2.82 µM (active)
Cc1c(N=C2C=CC(=O)c3ccccc32)c(=O)n(-c2ccccc2)n1C	28.2 µM (active)
O=C(Nc1nccs1)c1cccc(N2C(=O)c3cccc4c([N+](=O)[O-])ccc(c34)C2=O)c1	inactive
CCC(=O)OC1(C(C)=O)CCC2C3CCC4=CC(=O)CCC4(C)C3CCC21C (stereo unspecified)	inactive
CC(=O)c1ccc(S(=O)(=O)N2CCN(CCOc3ccc(Br)cc3)CC2)cc1	inactive
Nc1cccc2c1C(=O)N(C(=O)/C=C/c1cccc(Br)c1)C2=O	inactive
Cc1cc2c(N=O)c(NO)ccc2[nH]1	12.6 µM (active)
CCn1c(-c2ccc(C)cc2)nn(CC(=O)NCCc2ccccc2)c1=S	inactive
COc1cccc(/C=N/Nc2nc3ccccc3n3cnnc23)c1O	inactive
Cc1ccc(NC(=O)CSc2ccc(Br)cc2)cc1S(=O)(=O)N1CCOCC1	inactive
COc1ccc(-c2c[n+]3c4n2CCCCC4=C(c2ccc(Br)cc2)C3)cc1	inactive
O=C(CP(=O)(c1ccccc1)c1ccccc1)N/N=C/c1cc(Br)cc(Br)c1O	inactive
CCOC(=O)c1c(-c2ccccc2)oc2ccc(OCC(=O)NN)cc12	inactive
O=C(c1ccco1)N1CCN(c2ncnc3scc(-c4cccs4)c23)CC1	inactive
COc1cc(-c2nnc(SCC(=O)N(Cc3ccccc3)C(C)(C)C)o2)cc(OC)c1OC	inactive

SMILES	Potency
Cc1cc(OCc2nc(N)nc(N)c2-c2ccc(Cl)c(Cl)c2)ccc1[N+](=O)[O-]	inactive
CCC(=O)NC(c1ccc(Cl)cc1Cl)c1ccc2cccnc2c1O (stereo unspecified)	7.94 µM (active)
COc1cccc2c1C(=N)c1c(O)c3c(c(O)c1C2=O)CC(O)(C(C)=O)CC3OC1CC(N)C(O)C(C)O1 (stereo unspecified)	4.47 µM (active)
O=C(c1cccc(Cl)c1)c1nn(-c2ccccc2)c(=O)cc1C(F)(F)F	35.5 µM (active)
CCSc1nc2ccccc2n1C(=O)/C=C\c1ccc(OC)c(OC)c1	7.94 µM (active)
O=C(N/N=C/c1cc([N+](=O)[O-])ccc1O)c1ccc(COc2ccc3c(c2)CCC3)o1	11.2 µM (active)
O=C(N/N=C/c1cc(Br)ccc1O)c1ccncc1	inactive
CN(C)CCNC(=O)c1ccc(Cl)c2cc3ccccc3nc12	10 µM (active)
O=C(N/N=C\c1cc(Cl)ccc1O)c1ccc(S(=O)(=O)N2CCCCC2)cc1	inactive
OC1(c2ccc(Cl)cc2)CCN(Cc2c[nH]c3ccccc23)CC1	inactive
O=C(CCCN1C(=O)S/C(=C\c2ccccc2)C1=O)NNC(=O)c1ccccc1O	inactive
O=S(=O)(Nc1cccc2cccnc12)c1ccccc1	1.78 µM (active)
CC(C)C[C@H](N)c1cn([C@@H](CCCCN)C(=O)N2CCNCC2)nn1	inactive
O=c1cc(C(F)(F)F)[nH]c2ccc(C(F)(F)F)cc12	inactive
Cc1ccc(-c2cc(C(=O)NCCCN3CCOCC3)no2)cc1	inactive
O=c1c2c(nc3c(-c4cccc(Br)c4)c[nH]n13)CCCC2	12.6 µM (active)
N=c1n(CCN2CCCCC2)c2ccccc2n1CC(O)c1ccc(Cl)c(Cl)c1 (stereo unspecified)	25.1 µM (active)
CC(C)[C@@H]1CC[C@@H](C)C[C@H]1OC(=O)C[n+]1cc(-c2ccc(Cl)cc2)n2c1CCCCC2	22.4 µM (active)
O=C(N/N=C(\Cc1ncc[nH]1)c1ccccc1)c1cccnc1	inactive
O=C(N/N=C/c1ccc(O)cc1O)c1ccncc1	inactive
Cc1ccc(/C=C2/CNC/C(=C/c3ccc(C)cc3)C2=O)cc1	11.2 µM (active)
CC(C)Cn1c(/C=N/Nc2nc3ccccc3[nH]2)nc2ccccc21	11.2 µM (active)
CN1CCN(c2ccc(-c3cc(NC=O)c4ncc(-c5ccc(F)c(Cl)c5)n4c3)cc2)CC1	25.1 µM (active)
O=C(NCC(=O)N1CC(O)CC1C(=O)N1CCCC1C(=O)OCc1ccccc1)OCc1ccccc1 (stereo unspecified)	inactive
COc1ccc(-c2nnc(NC(=O)c3ccc(S(=O)(=O)N4COCC4(C)C)cc3)o2)cc1	inactive
CC(/C=C/c1ccc2c(c1)OCO2)=N\NC(=O)c1cccc([N+](=O)[O-])c1	inactive

SMILES	Potency
NC(Cc1ccc(Cl)cc1)c1csc(Nc2nccc(C(F)(F)F)n2)n1 (stereo unspecified)	28.2 µM (active)
Cc1ccccc1C(=O)/C(C#N)=N/Nc1c(C)n(C)n(-c2ccccc2)c1=O	10 µM (active)
O=C(Cc1ccccc1)N/N=C/c1cc(Br)cc(Br)c1O	inactive
CCCCSc1nc(C)cc(SCC(=O)N/N=C/c2cccc(OC)c2O)n1	inactive
Cc1cc(C)nc(/N=C(\N)Nc2ccc(C(C)C)cc2)n1	inactive
Cc1cc(O)c(C(C)C)cc1N=Cc1ccccc1[N+](=O)[O-]	inactive
Cc1csc2c(N3CCN(C(=O)Nc4ccc(Cl)c(Cl)c4)CC3)ncnc12	inactive
O=C(CNC(=O)c1ccccc1Br)N/N=C/c1cc(Br)ccc1O	inactive
Cc1cc(C)n(CCC(=O)N/N=C/c2ccc(O)cc2O)n1	inactive
CCOC(=O)c1cnc(-n2nc(C)cc2C)nc1NC1CCCC1	inactive
COc1ccc(/C=N/Nc2cc(N3CCCC3)nc(N3CCCC3)n2)cc1	3.16 µM (active)
CCN(c1ccccc1)S(=O)(=O)c1ccc(C(=O)N(CCCN(C)C)c2nc3c(C)cccc3s2)cc1	20 µM (active)
Cc1ccc(NC(=O)COc2ccc(/C=C3/SC(=Nc4ccccc4)N(Cc4cccnc4)C3=O)cc2)cc1	20 µM (active)
O=C(N/N=C/c1ccc([N+](=O)[O-])s1)c1ccccc1Br	22.4 µM (active)
CC(Sc1nnc2c(n1)[nH]c1ccccc12)C(=O)N(C)C1CCCCC1 (stereo unspecified)	20 µM (active)
CCCCCn1c(=O)c2ccccc2n2c(CCl)nnc12	25.1 µM (active)
COc1cccc(CN2CCC2(C)C(=O)Nc2cccc3cccnc23)c1OC (stereo unspecified)	inactive
CN(C)CCNc1ccc2ncn3c4ccc(O)cc4c(=O)c1c23	inactive
CCc1c(C)nc2ncnn2c1N1CCC(C(=O)Nc2ccc(C)cc2)CC1	inactive
CN(C)C(=O)c1cccc(-c2cnc3c(NC=O)cc(-c4ccc(F)cc4)cn23)c1	inactive
CN1C/C(=C/c2cccnc2)C(=O)/C(=C/c2cccnc2)C1	inactive
CCCOc1ccc(C(=O)NC(=S)NNC(=O)c2c(-c3ccccc3)noc2C)cc1	inactive
O=[N+]([O-])c1c(Nc2ccccn2)cc(Cl)c2nonc12	11.2 µM (active)
O=C(CSc1nc2ncc(Br)cc2[nH]1)Nc1ccccc1-c1ccccc1	inactive
CCN(CC)CCNc1ccnc2cc(Cl)ccc12	inactive
COc1cccc(C2CC(c3c(-c4ccccc4)c4cc(Cl)ccc4[nH]c3=O)=NN2S(C)(=O)=O)c1OC (stereo unspecified)	inactive

SMILES	Potency
Cc1cc(C)c(C(=O)N2CCCC(N3CCN(c4cccc(C(F)(F)F)c4)CC3)C2)o1 (stereo unspecified)	inactive
Cc1ccc(/C=C2\SC(=S)N(CCCC(=O)Nc3cc(C)on3)C2=O)cc1	inactive
O=C(Nc1nc(-c2ccc(F)c(F)c2)cs1)Nc1ccc(F)cc1F	2.82 µM (active)
Cc1cccc(OCCn2cc(/C=N/NC(=O)c3ccncc3)c3ccccc32)c1	inactive
OC(c1ccccc1)(c1nc(-c2cc3ccccc3o2)cs1)C(F)(F)F (stereo unspecified)	inactive
CCOc1ccc(S(=O)(=O)NCCC(=O)N2CC=C(c3ccccc3)CC2)cc1	inactive
Cc1ccc(S(=O)(=O)NCC(=O)N/N=C/c2ccccc2O)cc1	inactive
FC(F)(F)c1cc(-c2ccccn2)nc2cc(-c3ccccc3)nn12	inactive
C=CCOc1ccc(CNc2ccc3[nH]c(=O)[nH]c3c2)cc1OC	inactive
CCCCC(=O)NC(c1ccc(Cl)cc1Cl)c1ccc2cccnc2c1O (stereo unspecified)	inactive
Cc1ccc(CN2CC(C(=O)Nc3ncc(C)s3)CC2=O)cc1 (stereo unspecified)	inactive
CCc1nc2c(OCc3ccc(Cl)cc3Cl)cccn2c1N(C=O)Cc1ccc(OC)cc1	inactive
CC(=O)c1cccc(-c2ccnc3c2CC(C(=O)Nc2ccc(F)c(Cl)c2)O3)c1 (stereo unspecified)	inactive
Cc1ccc(S(=O)(=O)c2nc(S(C)(=O)=O)sc2N2CCCCC2C)cc1 (stereo unspecified)	inactive
CC(C)(C)c1ccc(C(=O)N2CCCCCC2=O)cc1	inactive
CCOc1cc(/C=C(/C#N)c2nc3ccccc3[nH]2)ccc1Oc1ccc([N+](=O)[O-])cn1	inactive
Cc1c(C(=O)N2c3ccccc3Sc3ccccc32)cccc1[N+](=O)[O-]	inactive
c1ccc(Cn2c(-c3ccccc3)c[n+]3c2SCCC3)cc1	inactive
Cc1onc(-c2c(F)cccc2Cl)c1C(=O)Nc1nnc(C(F)(F)F)s1	inactive
COc1ccc(C(=O)NCC(=O)N/N=C/c2ccc([N+](=O)[O-])s2)cc1OC	22.4 µM (active)
CC(=O)Nc1ccc(NC2=Nc3ccccc3N3C2=Nc2c(c(C)nn2-c2ccccc2)C3c2ccccc2)cc1 (stereo unspecified)	inactive
Cc1cc(N/N=C/c2ccccc2[N+](=O)[O-])nc(-n2nc(C)cc2C)n1	12.6 µM (active)
NNc1nc(N)c2c(n1)-c1ccccc1CC21CCCC1	inactive
